Values joined by “and” are separate entries in the source; they are usually repeats but may differ in a detail not shown here. Equal entries are not always repeated. Records with an inconclusive call do not appear. Active and inactive are the calls of the source. Unless noted, calls follow the shape of the dose curve; as a rule, active = well fitted curve in the direction sought with a large enough effect in the repeat runs; inconclusive = weak or mixed curves; inactive = no such curve, though single readings can be large; an effect the other way counts as inactive or inconclusive.
What was measured:
[1] = qHTS assay for small molecules that induce genotoxicity in human embryonic kidney cells expressing luciferase-tagged ATAD5 (AID 651632); also: nearly all actives have a fitted effect of over 15% in size
In short: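 Concentration-response screen for ATAD5 upregulation in HEK293T luciferase reporter cells; 16 hr treatment at 37C, then luminescence after 30 min with Amplite at room temperature.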

[2] = qHTS assay for small molecule agonists of the p53 signaling pathway - cell viability (AID 651633; calls by dose curve; also: nearly all actives have a fitted effect of over 30% in size; also: potency is read from the fitted curve at half-maximal effect)
In short: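 Viability counter-read: CellTiter-Glo luminescence (30 min, room temperature) in the same p53RE-bla plates. These plates had been exposed to compounds for 16 h at 37 C.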

[3] = qHTS assay for small molecules that induce genotoxicity in human embryonic kidney cells expressing luciferase-tagged ATAD5 - cell viability (AID 651634; calls by dose curve; also: nearly all actives have a fitted effect of over 25% in size; also: potency is read from the fitted curve at half-maximal effect)
In short: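 15.5 hr compound or vehicle exposure of HEK293T cells expressing luciferase-tagged ATAD5 at 37C; live-cell protease activity is read by fluorescence after 30 min of CellTiter-Fluor.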

[4] = qHTS assay for small molecule disruptors of the mitochondrial membrane potential (AID 720635); also: potency is read from the fitted curve at half-maximal effect
In short: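 Mitochondrial membrane potential tracked with Mito-MPS dye, red aggregates (ex 540/em 590 nm) against green monomers (ex 490/em 535 nm). Compound treatment 1 hr at 37C, dye 30 min in HepG2.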

[5] = qHTS assay to test for compound auto fluorescence at 590 nm (red) in HepG2 cells (AID 720674)
In short: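 We screened compounds on adherent HepG2 cells, incubating them for an hour at 37 C in 5% CO2 before reading emission at 590 nm under 540 nm excitation; values reflect equivalence to Rose Bengal sodium fluorescence.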

[6] = qHTS assay to test for compound auto fluorescence at 535 nm (green) in HepG2 cells (AID 720675)
[7] = qHTS assay to test for compound auto fluorescence at 590 nm (red) in HEK293 cells (AID 720679)
In short: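 Red-channel autofluorescence (Ex/Em 540/590 nm; Rose Bengal sodium reference) was measured after overnight 37C, 5% CO2 exposure of attached HEK293 cells, 2,000 per well in medium with 10% dialyzed FBS.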

[8] = qHTS assay for small molecule disruptors of the mitochondrial membrane potential - cell viability (AID 720634; calls by dose curve; also: nearly all actives have a fitted effect of over 20% in size; also: potency is read from the fitted curve at half-maximal effect)
In short: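 In this qHTS format, HepG2 cells plated overnight were pinned with compound, incubated 1 hr, and assayed for ATP luminescence with CellTiter-Glo after m-MPI dye addition.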

[9] = qHTS assay to test for compound auto fluorescence at 460 nm (blue) in HEK293 cells (AID 720678)
In short: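 Blue-channel (Ex/Em 405/460 nm) intensity measured in HEK293 cultures after overnight compound exposure at 37C; signal expressed relative to triamterene. Cells plated 2,000 per well in 10% dialyzed FBS medium and allowed 4-5 hr to attach.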
% is scaled to controls: 0 for no effect and ±100 for the full control effect.

CCCCC(CC)COC(=O)c1ccc(O)cc1 (stereo not given)
inactive: Potency [1] | Potency [3] | Potency [5] | Potency [6] | Potency [7]
active: Potency [2] 54.3 µM | Potency [4] 5.43 µM and 6.11 µM

CN(C)CCOC(c1ccccc1)c1ccccc1 (tested in a mixture with another compound)
inactive: Potency [1] | Potency [2] | Potency [3] | Potency [8] | Potency [5] | Potency [6] | Potency [7]

CCN=C1C=CC(=C(c2ccc(N(CC)CC)cc2)c2ccc(N(CC)CC)cc2)c2ccccc21
inactive: Potency [1] | Potency [5] | Potency [6] | Potency [7]
active: Potency [2] 30.5 µM | Potency [3] 34.2 µM | Potency [4] 0.0076 µM

CC(CN(C)C)CN1c2ccccc2CCc2ccccc21 (stereo not given)
inactive: Potency [1] | Potency [2] | Potency [3] | Potency [8] | fluorescence, relative to Rose Bengal [5] 0.485% [at 18.6 µM] | fluorescence, % of fluorescein control [6] -0.198% [at 18.6 µM] | fluorescence, % of triamterene [9] -0.0464% [at 18.6 µM] | fluorescence, % of fluorescent control [7] -0.076% [at 18.6 µM]

C[C@]12CC[C@H]3C(=CCc4cc(O)ccc43)[C@@H]1CCC2=O
inactive: Potency [1] | Potency [2] | Potency [5] | Potency [6] | Potency [9] | Potency [7]
active: Potency [4] 19.3 µM

CC(C)(c1cc(Br)c(OCCO)c(Br)c1)c1cc(Br)c(OCCO)c(Br)c1
active: Potency [2] 47.5 µM | Potency [3] 37.7 µM | Potency [4] 5.97 µM
inactive: Potency [1] | Potency [8] | Potency [5] | Potency [6] | Potency [7]

CC(C)c1ccc(O)c(C(C)C)c1
active: Potency [4] 15.4 µM
inactive: Potency [1] | Potency [2] | Potency [5] | Potency [6] | Potency [7]

CCCCCCCC/C=C/CCCOC(C)=O
inactive: Potency [1] | Potency [2] | Potency [3] | Potency [5] | Potency [6] | Potency [9] | Potency [7]

c1ccc(Nc2cccc3ccccc23)cc1
active: Potency [4] 43.8 µM and 43.3 µM
inactive: Potency [1] | Potency [2] | Potency [3] | Potency [5] | Potency [6] | Potency [9] | Potency [7]

Nc1ncnc2c1ncn2[C@@H]1O[C@H](COP(=O)(O)O)[C@@H](O)[C@H]1O
inactive: Potency [1] | Potency [2] | Potency [3] | Potency [8] | Potency [5] | Potency [6] | Potency [9] | Potency [7]

CC(NCCC(c1ccccc1)c1ccccc1)c1ccccc1 (stereo not given)
inactive: Potency [1] | Potency [8] | Potency [5] | Potency [6] | Potency [9] | Potency [7]
active: Potency [2] 29.8 µM | Potency [4] 8.8 µM

CCCCNc1c(C(=O)OCC)c(C)nc2c1cnn2CC
inactive: Potency [1] | Potency [2] | Potency [3] | Potency [5] | Potency [6] | Potency [9] | Potency [7]

NCCCCCCNCCCCCCN
inactive: Potency [1] | Potency [2] | Potency [3] | Potency [8] | Potency [4] | Potency [5] | Potency [6] | Potency [9] | Potency [7]

c1cc(OCC2CO2)cc(OCC2CO2)c1 (stereo not given)
inactive: Potency [1] | Potency [8] | Potency [5] | Potency [6] | Potency [9] | Potency [7]

O=C1Nc2ccc(Cl)cc2[C@@](C#CC2CC2)(C(F)(F)F)O1
inactive: Potency [1] | Potency [5] | Potency [6] | Potency [9] | Potency [7]
active: Potency [8] 29.8 µM | Potency [4] 4.73 µM

C=C(c1ccc(C(=O)O)cc1)c1cc2c(cc1C)C(C)(C)CCC2(C)C
inactive: Potency [1] | Potency [8] | Potency [5] | Potency [6] | Potency [9] | Potency [7]
active: Potency [4] 9.44 µM and 21.7 µM

CCCCCCCC/C=C\CCCCCCCC(=O)N(C)CC(=O)O
active: Potency [2] 43.3 µM
inactive: Potency [1] | Potency [5] | Potency [6] | Potency [9] | Potency [7]

CCN1CCN(c2cc(-c3ccc(F)cc3)c3c(n2)CCCCCC3)CC1
inactive: Potency [1] | Potency [8] | Potency [4] | Potency [5] | Potency [6] | Potency [9] | Potency [7]

CCCCCCCC/C=C\CCCCCCCC(=O)NCc1ccc(O)c(OC)c1
active: Potency [4] 11.9 µM
inactive: Potency [1] | Potency [3] | Potency [5] | Potency [6] | Potency [9] | Potency [7]

NC(=O)C(=O)N/N=C/c1ccc([N+](=O)[O-])o1
inactive: Potency [1] | Potency [3] | Potency [5] | Potency [6] | Potency [9] | Potency [7]

NC(=O)c1nc(-c2cccc(-c3cc(F)ccc3OCC(F)(F)C(F)(F)F)c2)n[nH]1
active: Potency [4] 9.69 µM
inactive: Potency [1] | Potency [5] | Potency [6] | Potency [9] | Potency [7]

CCCCCCCCCCCCN(CCO)CCO
inactive: Potency [1] | Potency [5] | Potency [6] | Potency [9] | Potency [7]
active: Potency [2] 54.3 µM

COc1ccc2sc(C(=O)Nc3nnn[nH]3)c(OC(C)C)c2c1
active: Potency [2] 24.2 µM
inactive: Potency [1] | Potency [5] | Potency [6] | Potency [7]

NC1(c2ccc(-c3nc4ccn5c(=O)[nH]nc5c4cc3-c3ccccc3)cc2)CCC1
active: Potency [4] 13.3 µM
inactive: Potency [1] | Potency [5] | Potency [6] | Potency [7]
